Results: PubChem BioAssay (NCATS)
“And” between values parts separate entries of the source, which are not always exact repeats. Equal values may be shown once. A number with no mark means an inactive call. Results filed as inconclusive are left out. Entries that show only a call come without a potency. The source made the active and inactive calls. Unless noted, calls follow the shape of the dose curve; as a rule, active = well fitted curve in the direction sought with a large enough effect; inconclusive = small, poorly fitted or top-dose-only effect, or another doubt; inactive = no such curve, though single readings can be large; an effect the other way counts as inactive or inconclusive.

Experiments:
[1] = Cell Viability - H-4-II-E (AID 543);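 also: cells exposed to compound for 40 hours; nearly all actives have a fitted effect of over 35% in size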
Procedure, shortened: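 AC50 from Hill-modelled qHTS concentration-response curves. H-4-II-E rat hepatoma cells in complete medium, 40 hr exposure at 37 °C, viability by CellTiter-Glo ATP luminescence.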

[2] = Cell Viability - LYMP2-004 (AID 966); also: nearly all actives have a fitted effect of over 65% in size; also: potency is read from the fitted curve at half-maximal effect
Procedure, shortened: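 Viable-cell number estimated from ATP luminescence (CellTiter-Glo) in 2500 human lymphoblastoid cells/well after 24 hr at 37 C with compound. AC50 fitted to the standard Hill equation.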

[3] = Cell Viability - LYMP2-005 (AID 967); also: series mostly up to about 92 µM
Procedure, shortened: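 qHTS viability screen in LYMP2-005 cells: 24 h at 37 C with compound, ATP luminescence via CellTiter-Glo, AC50 from Hill curves.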

[4] = Cell Viability - LYMP2-023 (AID 975);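 also: cells exposed to compound for 24 hours at 37 °C; nearly all actives have a fitted effect of over 55% in size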; also: potency is read from the fitted curve at half-maximal effect
Procedure, shortened: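 In this qHTS, ATP-based luciferase luminescence (CellTiter-Glo) is quantified in human lymphoblastoid cells after 24 hr compound treatment at 37 C; tetraoctylammonium bromide serves as positive control. Concentration-response curves are Hill-fitted to give AC50.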

[5] = target: Thyroid hormone receptor beta (Homo sapiens) (UniProt P10828); experiment: qHTS assay for small molecule agonists of thyroid hormone receptor beta signaling (AID 588545; calls by dose curve)
Procedure, shortened: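 HEK 293 TR-UAS-bla; agonist mode; 18 hrs, 37 C; CCF4, ex 405/em 460 and 530 nm; norm. T3 10 nM = 100%, DMSO = 0%; Hill fit → EC50, efficacy.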

[6] = qHTS assay for small molecule disruptors of the mitochondrial membrane potential - 1 hr assay (AID 651754; calls by dose curve; also: nearly all actives have a fitted effect of over 35% in size; also: potency is read from the fitted curve at half-maximal effect)
Procedure, shortened: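 In this qHTS format, a 1 hr compound treatment of HepG2 cells precedes Mito-MPS staining, and membrane potential is judged from aggregate (red) against monomer (green) fluorescence intensity.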

[7] = Cell Viability - LYMP2-015 (AID 971); also: nearly all actives have a fitted effect of over 55% in size; also: potency is read from the fitted curve at half-maximal effect
Procedure, shortened: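 AC50 values reflect Hill-model fits of ATP-based luminescence (CellTiter-Glo) from a human lymphoblastoid line, 2500 cells/well, treated 24 hr at 37 C.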

[8] = Cell Viability - LYMP2-006 (AID 978);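 also: cells exposed to compound for 24 hours; nearly all actives have a fitted effect of over 60% in size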; also: potency is read from the fitted curve at half-maximal effect
Procedure, shortened: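 Concentration-dependent loss of intracellular ATP in a human lymphoblastoid line after 24 hr treatment at 37 C was measured by CellTiter-Glo luminescence, with AC50 values obtained from standard Hill-equation modelling.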

[9] = target: Glucocorticoid receptor (Homo sapiens) (UniProt P04150); experiment: qHTS assay for small molecule agonists of glucocorticoid receptor signaling (AID 588532; active = well fitted curve in the direction sought with a large enough effect in the signal ratio, with a control signal flat; the % refers to the signal ratio); settings: HeLa MMTV-bla, beta-lactamase ratio, agonist, 18 h; active compounds read high; percent of dexamethasone control, DMSO zero
Procedure, shortened: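 Agonist-mode qHTS: GRE-driven beta-lactamase in HeLa cells exposed 18 h to titrated compounds (up to 92 uM), then CCF4 ratio read after 2 h at RT; Hill-fitted EC50, efficacy relative to 0.1 uM dexamethasone.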

[10] = target: Glucocorticoid receptor (Homo sapiens) (UniProt P04150); experiment: qHTS assay for small molecule antagonists of glucocorticoid receptor signaling (AID 588533; active = well fitted inhibition curve with a large enough effect in the signal ratio, with a control signal flat, not every such curve was filed as active; the % refers to the signal ratio;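 also: cells stimulated with 2 nM dexamethasone as agonist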)
Procedure, shortened: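 Antagonist-mode qHTS: compound titrations added to GRE-bla HeLa cells, then dexamethasone 2 nM final; 18 h, 37 C. CCF4 FRET fluorescence normalized to dexamethasone and DMSO; IC50 from Hill fit.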

[11] = qHTS assay for environmental chemicals that activate the Aryl hydrocarbon Receptor (AhR) signaling pathway (AID 651777); settings: 1A2-DRE human hepatoma cells, luciferase, 24 h; activation: active compounds read high; also: nearly all actives have a fitted effect of over 15% in size
Procedure, shortened: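 1A2-DRE human hepatoma reporter line; 1,200 cells/well; cmpd or DMSO 24 h, 37 C/5% CO2; One-Glo 30 min RT; luciferase lum.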

[12] = target: Nuclear receptor ROR-gamma (Homo sapiens) (UniProt P51449); experiment: qHTS assay for small molecule antagonists of the retinoid-related orphan receptor gamma (ROR-gamma) signaling pathway (AID 651802); also: nearly all actives have a fitted effect of over 60% in size; also: potency is read from the fitted curve at half-maximal effect
Procedure, shortened: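 Doxycycline-induced reporter activity in engineered CHO cells (TET-inducible ROR, RORE-LUC) was measured by luminescence after 16hr compound exposure at 37C.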

[13] = Cellular Toxicity (caspase-3) Hek293 (AID 664);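 also: cells exposed to compound for 16 h at 37 °C before readout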
Procedure, shortened: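 Apoptosis readout: Caspase-Glo 3/7 signal in human HEK293 cells following 16-hour compound incubation. Responses scaled between DMSO baseline and 100 uM tamoxifen.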

[14] = target: Estrogen receptor (Homo sapiens) (UniProt P03372); experiment: qHTS assay for small molecule agonists of estrogen receptor alpha signaling (AID 588514; calls by dose curve; also: nearly all actives have a fitted effect of over 70% in size)
Procedure, shortened: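 Fluorescence from CCF4 cleavage reports ER-alpha-driven beta-lactamase expression in HEK 293 cells treated 18 hrs at 37 C. Data normalized to 17-beta-estradiol (20 nM) and DMSO, fitted to Hill equation.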

[15] = target: Peroxisome proliferator-activated receptor gamma (Homo sapiens) (UniProt P37231); experiment: qHTS assay for small molecule antagonists of peroxisome proliferator-activated receptor gamma signaling (AID 588537; active = well fitted inhibition curve with a large enough effect in the signal ratio, with a control signal flat, not every such curve was filed as active; the % refers to the signal ratio;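 also: reporter cells co-stimulated with 50 nM rosiglitazone agonist during compound treatment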)
Procedure, shortened: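 Cell-based beta-lactamase assay; GW9662 served as the antagonist control. Stimulation used rosiglitazone, final 50 nM, 16 h, 37 C.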

[16] = qHTS assay for small molecule activators of the human pregnane X receptor (PXR) signaling pathway (AID 720659; call rule not given here)
[17] = target: Voltage-gated inwardly rectifying potassium channel KCNH2 (Homo sapiens) (UniProt Q12809); experiment: qHTS Assay for Small Molecule Inhibitors of the Human hERG Channel Activity (AID 588834);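 also: U2OS cells transduced with hERG by BacMam; top concentration of the series differs between compounds; lower thallium flux fluorescence means stronger hERG block; nearly all actives have a fitted effect of over 50% in size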
Procedure, shortened: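 Cells were infected with hERG-BacMam virus for 4 hrs at room temperature, grown overnight, then seeded at 2000/well. After dye loading and roughly 10 min compound treatment, thallium influx was triggered and fluorescence recorded.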

[18] = MultiTox-Fluor Cytotoxicity Assay - LYMP1-002 - Live Cells (AID 955)
Procedure, shortened: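 In this qHTS viability format, lymphoblastoid cells (LYMP1-002, human) received compound for 16 hr at 37 C. Fluorogenic GF-AFC cleavage by viable cells was detected at 405/510 nm after 1 h at room temperature.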

Sequence of Glucocorticoid receptor (Homo sapiens) (P04150 whole entry, looked up): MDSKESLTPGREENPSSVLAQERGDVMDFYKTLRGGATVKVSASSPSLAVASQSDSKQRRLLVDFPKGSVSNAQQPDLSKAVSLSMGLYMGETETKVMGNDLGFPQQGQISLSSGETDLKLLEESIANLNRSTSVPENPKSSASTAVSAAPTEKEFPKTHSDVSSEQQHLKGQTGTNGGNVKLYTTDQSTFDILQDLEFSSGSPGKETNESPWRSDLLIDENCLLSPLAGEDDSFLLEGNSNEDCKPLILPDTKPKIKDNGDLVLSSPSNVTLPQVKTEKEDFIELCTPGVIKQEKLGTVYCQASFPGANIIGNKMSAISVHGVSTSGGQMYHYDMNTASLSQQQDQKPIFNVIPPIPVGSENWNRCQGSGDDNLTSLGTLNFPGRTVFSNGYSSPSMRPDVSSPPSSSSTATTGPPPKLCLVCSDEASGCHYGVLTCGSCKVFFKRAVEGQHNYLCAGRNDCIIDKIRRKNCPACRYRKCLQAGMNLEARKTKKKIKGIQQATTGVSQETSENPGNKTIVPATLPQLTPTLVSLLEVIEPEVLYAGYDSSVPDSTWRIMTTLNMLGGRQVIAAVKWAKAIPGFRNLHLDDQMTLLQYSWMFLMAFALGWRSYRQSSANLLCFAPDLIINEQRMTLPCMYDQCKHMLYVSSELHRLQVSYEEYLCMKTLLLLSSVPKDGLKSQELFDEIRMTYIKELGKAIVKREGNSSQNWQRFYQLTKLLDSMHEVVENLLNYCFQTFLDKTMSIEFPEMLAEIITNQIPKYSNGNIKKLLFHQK
Sequence of Thyroid hormone receptor beta (Homo sapiens) (P10828 whole entry, looked up): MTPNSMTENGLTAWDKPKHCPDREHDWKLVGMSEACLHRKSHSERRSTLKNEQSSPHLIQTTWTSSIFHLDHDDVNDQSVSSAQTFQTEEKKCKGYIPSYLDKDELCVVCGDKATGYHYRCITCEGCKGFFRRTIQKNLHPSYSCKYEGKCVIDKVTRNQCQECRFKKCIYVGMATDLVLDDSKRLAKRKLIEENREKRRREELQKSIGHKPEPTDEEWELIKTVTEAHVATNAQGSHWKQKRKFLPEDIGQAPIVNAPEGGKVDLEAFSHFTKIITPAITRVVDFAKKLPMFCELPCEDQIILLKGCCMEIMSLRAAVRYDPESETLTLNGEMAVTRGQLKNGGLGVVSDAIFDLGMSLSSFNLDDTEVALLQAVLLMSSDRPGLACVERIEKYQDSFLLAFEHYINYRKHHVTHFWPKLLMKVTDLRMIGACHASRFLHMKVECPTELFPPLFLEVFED
Sequence of Peroxisome proliferator-activated receptor gamma (Homo sapiens) (P37231 whole entry, looked up): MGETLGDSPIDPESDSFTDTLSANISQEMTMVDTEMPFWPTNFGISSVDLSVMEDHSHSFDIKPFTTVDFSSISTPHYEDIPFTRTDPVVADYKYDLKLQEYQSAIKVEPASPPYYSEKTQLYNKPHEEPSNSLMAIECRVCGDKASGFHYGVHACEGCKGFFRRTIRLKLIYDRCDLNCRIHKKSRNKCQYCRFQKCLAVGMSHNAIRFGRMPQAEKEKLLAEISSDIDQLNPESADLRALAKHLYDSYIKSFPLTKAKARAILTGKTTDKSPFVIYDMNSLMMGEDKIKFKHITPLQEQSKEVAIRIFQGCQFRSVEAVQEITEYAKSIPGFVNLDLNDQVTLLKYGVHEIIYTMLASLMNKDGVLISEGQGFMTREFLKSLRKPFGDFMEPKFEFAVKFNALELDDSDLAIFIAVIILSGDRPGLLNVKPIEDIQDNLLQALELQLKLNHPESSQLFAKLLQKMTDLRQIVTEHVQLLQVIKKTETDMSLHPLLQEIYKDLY
Sequence of Estrogen receptor (Homo sapiens) (P03372 whole entry, looked up): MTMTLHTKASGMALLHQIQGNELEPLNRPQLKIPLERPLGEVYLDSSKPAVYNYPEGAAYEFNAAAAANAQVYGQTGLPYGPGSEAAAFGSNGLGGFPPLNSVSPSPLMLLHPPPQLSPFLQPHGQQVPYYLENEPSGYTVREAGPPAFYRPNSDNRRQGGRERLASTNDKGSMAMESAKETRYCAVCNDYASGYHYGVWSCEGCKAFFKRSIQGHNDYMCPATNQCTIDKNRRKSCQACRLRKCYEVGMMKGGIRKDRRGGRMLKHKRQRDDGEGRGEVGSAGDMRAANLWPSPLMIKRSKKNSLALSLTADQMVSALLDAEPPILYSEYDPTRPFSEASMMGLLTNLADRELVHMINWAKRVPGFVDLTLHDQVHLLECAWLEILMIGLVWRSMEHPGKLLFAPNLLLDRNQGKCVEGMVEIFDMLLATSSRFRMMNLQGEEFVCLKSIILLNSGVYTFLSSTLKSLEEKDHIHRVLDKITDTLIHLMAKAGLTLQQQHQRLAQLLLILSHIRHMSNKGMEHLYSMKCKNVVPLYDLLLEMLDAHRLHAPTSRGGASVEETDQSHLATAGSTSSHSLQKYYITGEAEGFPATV
Sequence of Nuclear receptor ROR-gamma (Homo sapiens) (P51449 whole entry, looked up): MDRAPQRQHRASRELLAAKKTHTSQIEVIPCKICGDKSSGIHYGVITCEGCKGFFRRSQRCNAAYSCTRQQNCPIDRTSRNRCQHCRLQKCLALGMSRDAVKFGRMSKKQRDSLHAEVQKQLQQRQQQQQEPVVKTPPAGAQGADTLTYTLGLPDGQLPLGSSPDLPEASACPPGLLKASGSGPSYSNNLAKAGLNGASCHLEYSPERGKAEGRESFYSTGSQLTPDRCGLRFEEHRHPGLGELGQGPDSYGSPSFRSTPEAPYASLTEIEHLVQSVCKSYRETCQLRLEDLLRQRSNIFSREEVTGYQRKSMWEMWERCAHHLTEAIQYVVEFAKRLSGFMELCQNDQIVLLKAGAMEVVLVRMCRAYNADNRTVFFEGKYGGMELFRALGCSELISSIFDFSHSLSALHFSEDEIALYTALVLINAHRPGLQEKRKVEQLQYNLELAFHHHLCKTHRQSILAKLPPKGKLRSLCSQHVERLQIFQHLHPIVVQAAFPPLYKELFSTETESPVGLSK
Sequence of Voltage-gated inwardly rectifying potassium channel KCNH2 (Homo sapiens) (Q12809 whole entry, looked up): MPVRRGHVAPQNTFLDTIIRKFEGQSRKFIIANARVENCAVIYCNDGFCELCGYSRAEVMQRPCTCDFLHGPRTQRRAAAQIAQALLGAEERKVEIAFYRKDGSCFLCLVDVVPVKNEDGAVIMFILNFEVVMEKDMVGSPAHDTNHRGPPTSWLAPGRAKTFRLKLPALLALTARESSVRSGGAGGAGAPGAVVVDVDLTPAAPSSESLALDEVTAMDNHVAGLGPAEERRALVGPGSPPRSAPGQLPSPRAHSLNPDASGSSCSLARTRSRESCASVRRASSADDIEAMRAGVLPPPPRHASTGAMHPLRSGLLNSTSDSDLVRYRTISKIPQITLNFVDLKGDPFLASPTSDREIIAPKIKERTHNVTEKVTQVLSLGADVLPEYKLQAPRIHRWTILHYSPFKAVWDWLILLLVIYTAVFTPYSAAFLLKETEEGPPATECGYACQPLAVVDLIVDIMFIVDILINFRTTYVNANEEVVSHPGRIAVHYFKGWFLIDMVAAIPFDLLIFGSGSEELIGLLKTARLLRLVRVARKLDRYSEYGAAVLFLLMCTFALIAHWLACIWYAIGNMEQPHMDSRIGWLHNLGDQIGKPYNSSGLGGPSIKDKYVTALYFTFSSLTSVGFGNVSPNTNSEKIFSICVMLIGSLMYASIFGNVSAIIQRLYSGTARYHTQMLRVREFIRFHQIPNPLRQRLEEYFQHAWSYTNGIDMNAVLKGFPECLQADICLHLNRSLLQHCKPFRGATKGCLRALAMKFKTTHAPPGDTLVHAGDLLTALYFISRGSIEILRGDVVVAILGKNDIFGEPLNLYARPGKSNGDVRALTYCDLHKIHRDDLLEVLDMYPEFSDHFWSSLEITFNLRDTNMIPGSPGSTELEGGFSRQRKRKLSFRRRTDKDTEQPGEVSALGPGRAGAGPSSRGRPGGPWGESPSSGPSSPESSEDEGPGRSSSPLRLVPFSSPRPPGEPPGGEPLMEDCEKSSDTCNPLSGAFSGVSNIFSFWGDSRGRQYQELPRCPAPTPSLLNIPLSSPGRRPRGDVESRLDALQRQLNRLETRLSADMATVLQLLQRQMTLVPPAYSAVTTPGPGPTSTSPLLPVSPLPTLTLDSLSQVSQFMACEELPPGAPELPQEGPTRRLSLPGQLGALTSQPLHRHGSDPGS

Row | Structure (SMILES) | Potency [1] | Potency [2] | Potency [3] | Potency [4] | outcome [5] | Potency [6] | Potency [7] | Potency [8] | activation [9] | Potency [10] | activation [11] | Potency [12] | outcome [13] | Potency [14] | Potency [15] | outcome [16] | Potency [17] | outcome [18]
1 | CCCCCCCCCc1ccc(O)cc1 | inactive | inactive | inactive | inactive | inactive | 10.6 µM (active) |  |  |  |  |  |  |  |  |  |  |  | 
2 | ClC1=C(Cl)C2(Cl)C3C4CC(C5OC45)C3C1(Cl)C2(Cl)Cl (stereo not given) | inactive | 20 µM (active) |  | 39.8 µM (active) | inactive |  | 39.8 µM (active) | 31.6 µM (active) | -5.87% | inactive | -0.344% | 13.3 µM (active) |  |  |  |  |  | 
3 | CCc1cccc(CC)c1N(COC)C(=O)CCl |  |  |  |  | inactive | inactive |  |  | 0.967% and -3.2% |  | -1.54% and -2.21% |  |  |  |  |  |  | 
4 | COP(=S)(OC)Oc1ccc([N+](=O)[O-])cc1 |  |  | inactive | inactive |  | inactive |  | inactive |  |  | 0.87% and 0.313% | inactive | inactive | inactive | inactive | inactive |  | 
5 | COC(=O)NC(=S)Nc1ccccc1NC(=S)NC(=O)OC |  |  |  | inactive | inactive | inactive | inactive | inactive | 7.06% and -4.28% | inactive | 11.9% and 4.33% | inactive |  | inactive | inactive |  | inactive | 
6 | ClC(Cl)=C(c1ccc(Cl)cc1)c1ccc(Cl)cc1 |  | inactive | inactive | inactive | inactive |  | inactive | inactive | 4.56% and 6.94% and 2.36% | inactive | 0.0823% and 0.597% and 0.112% | 37.6 µM (active) and 33.5 µM (active) |  | inactive | inactive |  |  | inactive
